Tests used:
Assay in all cases: PBM binding z-score (relative to random genomic background probes); higher = stronger binding; sequences stand for … in GC…GCGATTGACAGCGTAGAATGAAGG
[1] = test system: FXR:RXRa (NR concentration 270 nM, RXRa partner concentration 90 nM)
Outline: (§1)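 Binding z-scores were set against random background probes. The data came from custom Agilent 4×180K protein-binding microarrays carrying double-stranded probes with 34-nt variable regions, incubated 1 h with ligand-free nuclear receptor dimers. Partner-specific antibodies detected binding, and scanned fluorescence was regression-normalized.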

[2] = test system: LXRa:RXRa (NR concentration 270 nM, RXRa partner concentration 90 nM)
Outline: as §1

[3] = test system: LXRa homodimer (NR concentration 270 nM)
Outline: as §1

[4] = test system: LXRb:RXRa (NR concentration 270 nM, RXRa partner concentration 90 nM)
Outline: as §1

[5] = test system: LXRb homodimer (NR concentration 270 nM)
Outline: as §1

[6] = test system: PPARa:RXRa (NR concentration 270 nM, RXRa partner concentration 90 nM)
Outline: as §1

[7] = test system: PPARg:RXRa (NR concentration 180 nM, RXRa partner concentration 90 nM)
Outline: as §1

[8] = test system: PPARg:RXRa 270nM:90nM, anti-RXR (NR concentration 270 nM, RXRa partner concentration 90 nM)
Outline: as §1

[9] = test system: PPARg:RXRa 30nM:10nM, anti-RXR (NR concentration 30 nM, RXRa partner concentration 10 nM)
Outline: as §1

[10] = test system: PPARg:RXRa 90nM:30nM, anti-RXR (NR concentration 90 nM, RXRa partner concentration 30 nM)
Outline: as §1

[11] = test system: PPARg:RXRa DBDmut IVT, anti-RXR (DBD mutation: RXRa K156A/R161A, NR concentration 270 nM, RXRa partner concentration 90 nM)
Outline: as §1

[12] = test system: PPARg:RXRa IVT, anti-PPARg (NR concentration 270 nM, RXRa partner concentration 90 nM)
Outline: as §1

[13] = test system: PPARg DBDmut:RXRa IVT, anti-PPARg (DBD mutation: PPARg1 K132A/R137A, NR concentration 270 nM, RXRa partner concentration 90 nM)
Outline: as §1

[14] = test system: PPARg DBDmut IVT, anti-PPARg (DBD mutation: PPARg1 K132A/R137A, NR concentration 270 nM)
Outline: as §1

[15] = test system: PPARg homodimer (NR concentration 180 nM)
Outline: as §1

[16] = test system: PXR:RXRa (NR concentration 270 nM, RXRa partner concentration 90 nM)
Outline: as §1

[17] = test system: PXR homodimer (NR concentration 270 nM)
Outline: as §1

[18] = test system: RARa:RXR (NR concentration 270 nM, RXRa partner concentration 90 nM)
Outline: as §1

[19] = test system: RARa homodimer (NR concentration 270 nM)
Outline: as §1

[20] = test system: RARb:RXRa (NR concentration 270 nM, RXRa partner concentration 90 nM)
Outline: as §1

Sequence | PBM binding z-score [1] | PBM binding z-score [2] | PBM binding z-score [3] | PBM binding z-score [4] | PBM binding z-score [5] | PBM binding z-score [6] | PBM binding z-score [7] | PBM binding z-score [8] | PBM binding z-score [9] | PBM binding z-score [10] | PBM binding z-score [11] | PBM binding z-score [12] | PBM binding z-score [13] | PBM binding z-score [14] | PBM binding z-score [15] | PBM binding z-score [16] | PBM binding z-score [17] | PBM binding z-score [18] | PBM binding z-score [19] | PBM binding z-score [20]
CAAACTAGGTCAAGGACAGTGAATCTCCGCACGC | 3.5 | 2.6 | 0.383 | 1.84 | 0.431 | 4.98 | 7.68 | 6.71 | 4.3 | 6.04 | 8.06 | 8.33 | 5.83 | 2.41 | 2.39 | 1.42 | 0.22 | 2.41 | 1.49 | 4.06
GGAACGAGGGCATTCAAGTTGATAGCATGGCGAT | 1.18 | 1.46 | -0.583 | 0.241 | -0.723 | 1.52 | 1.12 | 0.948 | -0.0725 | 0.427 | 2.92 | 2.13 | -0.155 | -0.574 | -0.338 | 2.92 | 0.722 | 0.791 | -0.689 | 1.9
TTACCTAGGTGAGCTGAGGTCGTTGATCCAACTC | 0.355 | 0.722 | -0.414 | 0.389 | -0.985 | 1.68 | 0.522 | 1.09 | 0.135 | 0.445 | 3.01 | 3.01 | -0.362 | 0.266 | 0.32 | 3.55 | 0.214 | 1.94 | -1.28 | 0.93
TCATATAGGAAAACAGGTGAAAGTCCGTAAGTTA | 1.22 | 1.13 | 0.235 | 1.11 | -0.323 | 1.44 | 1.13 | 2.8 | 4.43 | 3.77 | 2.83 | 1.11 | 0.0218 | 0.116 | 0.804 | 0.845 | 0.476 | 1.14 | 1.74 | 0.355
AGAACGAGGGCAATGAGTTGATAGCCCGGGTGGC | 0.0897 | 0.0637 | -0.355 | -0.437 | -0.943 | 1.34 | 1.01 | 0.868 | -0.3 | 0.416 | 3.22 | 2.62 | 0.0916 | -0.0623 | 0.48 | 1.43 | 5.33 | 0.0801 | -0.603 | 2.13
AGAATGAGGTTAAGATCAGGCAAACAGAATACAT | 2.11 | 5.61 | -0.312 | 2.82 | -0.408 | 3.45 | 2.21 | 2.38 | 0.95 | 1.63 | 2.85 | 2.81 | 0.992 | 0.64 | 0.518 | 1.33 | -0.00329 | 2.09 | 0.263 | 1.92
GCTAGTTGGTCAGTAACAGGTCACACACCGGTCG | 0.984 | 1.45 | 1.48 | 1.39 | -0.167 | 2.06 | 0.82 | 1.12 | -0.211 | 0.627 | 0.713 | 1.57 | -0.131 | 0.285 | 1.45 | 1.85 | 0.169 | 2.32 | 1.15 | 2.24
GCTAGCAGGCAATTTGGGTCACTCAATGACGGGC | 0.195 | 0.398 | -0.578 | 0.171 | -0.943 | 2.23 | 0.983 | 0.964 | -0.305 | 0.409 | 2.45 | 2.92 | 0.145 | -1.09 | -0.111 | 0.273 | -0.523 | 1.08 | -0.688 | 0.971
ATCGAAAGGTCGACGAGGCGAGTATACACCGTTT | 3.59 | 3.38 | 0.0627 | 2.5 | 0.404 | 4.27 | 2.48 | 2.74 | 0.711 | 1.71 | 0.214 | 1.62 | 0.933 | 1.13 | 1.44 | 2.47 | 0.0107 | 3.26 | 0.0419 | 3.84
TGAACGAGGTTATAAGATCAGGGAACGTTGCAAA | 1.41 | 1.2 | -0.217 | 1.08 | -0.589 | 2.56 | 1.16 | 1.5 | 0.646 | 1.06 | 0.0481 | 1.09 | 0.721 | 0.611 | 0.735 | 0.661 | -0.0458 | 1.31 | -0.0844 | 1.18
GCTGCTACGTCAACTGATGGTCAGCTAAAGCTCG | -0.601 | -0.63 | -0.84 | -0.799 | -1.1 | -0.483 | -0.201 | -0.736 | -0.808 | -0.829 | -0.232 | -0.749 | -0.632 | -1.06 | -1.02 | -0.736 | -1.23 | -0.62 | -1.34 | -0.291
TCTATTAGTTGATTAGGACAACCGAAACAGCGGA | 0.957 | 0.808 | 0.615 | 0.807 | 1.17 | 0.875 | 0.378 | 2.18 | 4.26 | 3.32 | 2.5 | 0.979 | 0.853 | 1.57 | 1.65 | 0.749 | 0.881 | 0.862 | 2.34 | 0.68
ACTATTAGTTGAGAGGAGGGCAACCGATAGGTTG | 0.181 | -0.0431 | 0.0481 | -0.187 | 0.248 | 0.335 | 0.512 | 0.15 | 0.176 | 0.106 | 0.402 | 0.862 | 0.559 | 0.202 | 0.333 | 0.447 | 0.403 | 0.168 | 0.97 | 0.991
ACTAGCAGGCCAAGTTAGGGTCACTCAAACAAAG | 1.87 | 1.73 | -0.142 | 2.55 | -0.86 | 3.36 | 0.753 | 1.38 | -0.00931 | 1.07 | 0.489 | 1.32 | 0.153 | -0.603 | 1.07 | 3 | 0.292 | 3.73 | -0.482 | 2.86
ACTCGGAGTACAAAGGTCAGAGCTACGCCAGTGA | 4.23 | 4.12 | 1.57 | 3.56 | 0.437 | 5.17 | 8.46 | 7.54 | 7.42 | 8.33 | 0.771 | 3.83 | -0.013 | 0.136 | 3.32 | 4.1 | 0.393 | 4.96 | 2.36 | 4.39

Reference: the supplement of paper PMC6555819
